Assay results taken from publication PMC7862700, “An all-to-all approach to the identification of sequence-specific readers for epigenetic DNA modifications on cytosine”.

Experiments:
Assay in all cases: DAPPL (digital affinity profiling via proximity ligation, sequencing); 10 mM Tris-HCl pH 7.5, 50 mM NaCl, 1 mM DTT, 4% glycerol, room temperature, 30 min; GST-TFs on glutathione beads, 16-mer random dsDNA library, 0.1% formaldehyde crosslink after washing; high values mean tight binding
FLI1 = target: T1, FLI1 (Homo sapiens, UniProt Q01543 1-452); conditions: protein: recombinant; tags: N-terminal GST; dsDNA, one strand shown
T1 sequence: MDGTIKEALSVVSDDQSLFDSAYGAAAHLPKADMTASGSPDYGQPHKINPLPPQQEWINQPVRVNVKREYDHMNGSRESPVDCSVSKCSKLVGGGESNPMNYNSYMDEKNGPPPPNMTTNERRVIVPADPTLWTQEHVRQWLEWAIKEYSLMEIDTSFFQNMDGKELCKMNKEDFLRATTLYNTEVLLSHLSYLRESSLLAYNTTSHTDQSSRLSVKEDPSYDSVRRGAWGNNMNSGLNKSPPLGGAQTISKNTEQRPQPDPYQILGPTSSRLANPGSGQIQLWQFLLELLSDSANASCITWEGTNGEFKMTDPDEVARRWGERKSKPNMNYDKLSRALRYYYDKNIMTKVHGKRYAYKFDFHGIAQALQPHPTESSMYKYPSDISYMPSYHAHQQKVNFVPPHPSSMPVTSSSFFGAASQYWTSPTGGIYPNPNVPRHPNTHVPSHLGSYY
Method in brief: (§1)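 Human transcription factors fused to GST were expressed in yeast, captured on glutathione beads, given DNA barcodes and pooled with a GST-only negative control. Pools were incubated with 200 nmole of a 16-mer random double-stranded DNA library in Tris/NaCl/DTT/glycerol buffer at room temperature for 30 min. They were then washed, crosslinked with 0.1% formaldehyde, proximity-ligated (BsaI/T4 ligase, 1 h, 37 °C), PCR-amplified and sequenced on an Illumina NextSeq500. Binding signal is each 6-mer's read frequency for a factor divided by its frequency for the GST control.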

ELK1 = target: T2, ELK1 (Homo sapiens, UniProt P19419 1-428); conditions: protein: recombinant; tags: N-terminal GST; dsDNA, one strand shown
T2 sequence: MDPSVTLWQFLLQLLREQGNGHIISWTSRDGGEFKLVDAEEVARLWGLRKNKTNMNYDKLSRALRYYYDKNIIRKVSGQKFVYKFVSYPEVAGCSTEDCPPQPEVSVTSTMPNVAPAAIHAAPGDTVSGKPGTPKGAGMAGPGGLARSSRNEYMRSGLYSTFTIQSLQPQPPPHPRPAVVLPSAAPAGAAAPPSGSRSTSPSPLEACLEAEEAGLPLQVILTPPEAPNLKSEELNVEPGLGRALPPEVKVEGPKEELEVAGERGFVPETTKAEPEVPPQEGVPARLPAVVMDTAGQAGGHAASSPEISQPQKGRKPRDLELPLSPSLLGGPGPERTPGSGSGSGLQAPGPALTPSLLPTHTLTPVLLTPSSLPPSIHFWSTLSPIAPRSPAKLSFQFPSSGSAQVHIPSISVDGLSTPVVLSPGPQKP
Method in brief: as §1

GABPA = target: T3, GABPA (Homo sapiens, UniProt Q06546 1-454); conditions: protein: recombinant; tags: N-terminal GST; dsDNA, one strand shown
T3 sequence: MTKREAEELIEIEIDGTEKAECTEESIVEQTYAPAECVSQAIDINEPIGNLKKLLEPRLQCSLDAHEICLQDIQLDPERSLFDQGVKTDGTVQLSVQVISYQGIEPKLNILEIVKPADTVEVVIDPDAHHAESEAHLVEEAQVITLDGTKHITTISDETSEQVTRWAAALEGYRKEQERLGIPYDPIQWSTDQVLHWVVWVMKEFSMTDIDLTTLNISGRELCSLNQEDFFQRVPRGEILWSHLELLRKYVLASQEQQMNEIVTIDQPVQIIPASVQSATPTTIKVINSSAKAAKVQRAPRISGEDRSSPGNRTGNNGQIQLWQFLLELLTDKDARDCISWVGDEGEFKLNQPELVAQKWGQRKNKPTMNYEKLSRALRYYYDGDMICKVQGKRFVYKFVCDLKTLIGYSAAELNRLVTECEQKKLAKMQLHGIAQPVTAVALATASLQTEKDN
Method in brief: as §1

ERG = target: T4, ERG (Homo sapiens, UniProt P11308 1-479); conditions: protein: recombinant; tags: N-terminal GST; dsDNA, one strand shown
T4 sequence: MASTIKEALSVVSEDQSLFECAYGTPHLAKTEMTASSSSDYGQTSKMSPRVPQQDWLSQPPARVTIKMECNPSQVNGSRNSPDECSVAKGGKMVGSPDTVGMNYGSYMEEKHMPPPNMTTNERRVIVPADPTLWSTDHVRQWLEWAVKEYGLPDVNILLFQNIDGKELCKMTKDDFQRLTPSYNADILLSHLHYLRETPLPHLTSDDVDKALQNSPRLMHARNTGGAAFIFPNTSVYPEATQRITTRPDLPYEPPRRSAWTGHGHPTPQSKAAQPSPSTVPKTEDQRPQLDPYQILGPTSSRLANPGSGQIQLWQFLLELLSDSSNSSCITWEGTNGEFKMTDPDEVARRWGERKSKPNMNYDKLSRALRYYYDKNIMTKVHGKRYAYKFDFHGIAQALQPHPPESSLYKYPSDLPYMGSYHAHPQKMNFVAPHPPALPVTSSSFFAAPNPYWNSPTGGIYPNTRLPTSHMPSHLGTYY
Method in brief: as §1

ELF1 = ELF1 (Homo sapiens, UniProt P32519 1-619); conditions: protein: recombinant; tags: N-terminal GST; dsDNA, one strand shown
Sequence of ELF1 (P32519 whole entry): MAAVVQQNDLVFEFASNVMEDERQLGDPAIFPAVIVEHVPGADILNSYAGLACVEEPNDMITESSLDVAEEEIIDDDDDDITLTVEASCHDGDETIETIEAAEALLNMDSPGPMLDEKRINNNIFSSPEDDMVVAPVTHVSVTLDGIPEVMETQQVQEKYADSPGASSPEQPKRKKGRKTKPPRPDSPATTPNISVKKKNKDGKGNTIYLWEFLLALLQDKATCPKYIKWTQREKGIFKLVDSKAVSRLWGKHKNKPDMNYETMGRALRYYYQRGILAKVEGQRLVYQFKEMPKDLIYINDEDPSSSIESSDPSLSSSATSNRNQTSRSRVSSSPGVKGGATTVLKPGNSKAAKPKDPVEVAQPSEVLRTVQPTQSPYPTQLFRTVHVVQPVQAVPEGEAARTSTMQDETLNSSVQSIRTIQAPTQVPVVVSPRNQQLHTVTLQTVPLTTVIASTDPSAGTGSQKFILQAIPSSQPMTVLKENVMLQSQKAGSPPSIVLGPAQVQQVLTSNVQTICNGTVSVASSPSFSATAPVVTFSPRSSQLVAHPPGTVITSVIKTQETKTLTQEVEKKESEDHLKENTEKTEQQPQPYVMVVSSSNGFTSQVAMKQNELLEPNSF
Method in brief: as §1

EHF = target: T5, EHF (Homo sapiens, UniProt Q9NZC4 1-300); conditions: protein: recombinant; tags: N-terminal GST; dsDNA, one strand shown
T5 sequence: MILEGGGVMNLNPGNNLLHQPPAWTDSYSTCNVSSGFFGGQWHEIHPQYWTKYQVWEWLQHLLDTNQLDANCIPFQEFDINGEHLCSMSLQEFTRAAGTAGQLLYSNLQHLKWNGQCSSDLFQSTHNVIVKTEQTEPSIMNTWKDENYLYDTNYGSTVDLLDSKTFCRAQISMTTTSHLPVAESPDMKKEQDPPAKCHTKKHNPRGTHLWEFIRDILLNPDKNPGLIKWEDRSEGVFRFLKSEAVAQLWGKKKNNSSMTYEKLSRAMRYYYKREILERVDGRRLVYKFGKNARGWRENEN
Method in brief: as §1

SPI1 = SPI1 (Homo sapiens, UniProt P17947 1-270); conditions: protein: recombinant; tags: N-terminal GST; dsDNA, one strand shown
Method in brief: as §1

SPIB = SPIB (Homo sapiens, UniProt Q01892 1-262); conditions: protein: recombinant; tags: N-terminal GST; dsDNA, one strand shown
Sequence of SPIB (Q01892 whole entry): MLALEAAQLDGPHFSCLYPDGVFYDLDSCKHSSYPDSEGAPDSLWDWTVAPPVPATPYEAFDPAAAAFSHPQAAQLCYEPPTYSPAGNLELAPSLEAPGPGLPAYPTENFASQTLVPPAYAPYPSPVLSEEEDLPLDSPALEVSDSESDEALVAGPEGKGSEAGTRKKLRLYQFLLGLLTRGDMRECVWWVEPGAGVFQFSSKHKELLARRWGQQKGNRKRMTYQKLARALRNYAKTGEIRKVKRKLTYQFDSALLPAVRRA
Method in brief: as §1

ELK3 = target: T6, ELK3 (Homo sapiens, UniProt P41970 1-407); conditions: protein: recombinant; tags: N-terminal GST; dsDNA, one strand shown
T6 sequence: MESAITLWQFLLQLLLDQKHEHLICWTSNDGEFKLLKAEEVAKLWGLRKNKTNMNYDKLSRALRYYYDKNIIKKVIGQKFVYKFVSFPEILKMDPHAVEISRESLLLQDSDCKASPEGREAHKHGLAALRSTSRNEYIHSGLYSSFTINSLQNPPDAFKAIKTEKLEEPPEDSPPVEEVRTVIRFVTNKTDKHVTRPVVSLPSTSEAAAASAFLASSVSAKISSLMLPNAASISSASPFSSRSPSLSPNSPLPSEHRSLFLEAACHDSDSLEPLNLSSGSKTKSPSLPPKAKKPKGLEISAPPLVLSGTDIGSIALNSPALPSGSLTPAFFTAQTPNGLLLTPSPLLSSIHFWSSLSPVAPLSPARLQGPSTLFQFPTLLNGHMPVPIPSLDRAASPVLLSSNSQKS
Method in brief: as §1

FEV = target: T7, FEV (Homo sapiens, UniProt Q99581 1-238); conditions: protein: recombinant; tags: N-terminal GST; dsDNA, one strand shown
T7 sequence: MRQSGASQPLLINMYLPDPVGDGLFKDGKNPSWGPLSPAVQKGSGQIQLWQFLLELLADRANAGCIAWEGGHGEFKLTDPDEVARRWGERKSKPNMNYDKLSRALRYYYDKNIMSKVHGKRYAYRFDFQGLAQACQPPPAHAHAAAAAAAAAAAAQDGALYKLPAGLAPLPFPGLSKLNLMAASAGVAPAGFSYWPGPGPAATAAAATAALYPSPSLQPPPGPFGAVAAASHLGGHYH
Method in brief: as §1

ETV5 = ETV5 (Homo sapiens, UniProt P41161 1-510); conditions: protein: recombinant; tags: N-terminal GST; dsDNA, one strand shown
Sequence of ETV5 (P41161 whole entry): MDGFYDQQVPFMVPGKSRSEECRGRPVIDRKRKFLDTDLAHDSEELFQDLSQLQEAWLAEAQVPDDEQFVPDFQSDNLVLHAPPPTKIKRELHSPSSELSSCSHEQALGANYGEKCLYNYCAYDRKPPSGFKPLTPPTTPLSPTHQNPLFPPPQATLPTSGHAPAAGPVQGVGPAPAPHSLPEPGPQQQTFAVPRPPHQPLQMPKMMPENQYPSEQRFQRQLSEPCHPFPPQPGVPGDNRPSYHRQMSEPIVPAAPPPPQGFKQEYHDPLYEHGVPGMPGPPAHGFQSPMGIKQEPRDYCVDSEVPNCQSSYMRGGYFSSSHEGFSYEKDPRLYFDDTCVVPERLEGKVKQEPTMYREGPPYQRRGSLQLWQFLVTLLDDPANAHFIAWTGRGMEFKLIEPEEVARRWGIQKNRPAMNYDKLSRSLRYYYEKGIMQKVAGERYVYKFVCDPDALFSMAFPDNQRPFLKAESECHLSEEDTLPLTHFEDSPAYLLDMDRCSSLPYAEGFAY
Method in brief: as §1

HSF1 = HSF1 (Homo sapiens, UniProt Q00613 1-529); conditions: protein: recombinant; tags: N-terminal GST; chain copies: 3; dsDNA, one strand shown
Sequence of HSF1 (Q00613 whole entry): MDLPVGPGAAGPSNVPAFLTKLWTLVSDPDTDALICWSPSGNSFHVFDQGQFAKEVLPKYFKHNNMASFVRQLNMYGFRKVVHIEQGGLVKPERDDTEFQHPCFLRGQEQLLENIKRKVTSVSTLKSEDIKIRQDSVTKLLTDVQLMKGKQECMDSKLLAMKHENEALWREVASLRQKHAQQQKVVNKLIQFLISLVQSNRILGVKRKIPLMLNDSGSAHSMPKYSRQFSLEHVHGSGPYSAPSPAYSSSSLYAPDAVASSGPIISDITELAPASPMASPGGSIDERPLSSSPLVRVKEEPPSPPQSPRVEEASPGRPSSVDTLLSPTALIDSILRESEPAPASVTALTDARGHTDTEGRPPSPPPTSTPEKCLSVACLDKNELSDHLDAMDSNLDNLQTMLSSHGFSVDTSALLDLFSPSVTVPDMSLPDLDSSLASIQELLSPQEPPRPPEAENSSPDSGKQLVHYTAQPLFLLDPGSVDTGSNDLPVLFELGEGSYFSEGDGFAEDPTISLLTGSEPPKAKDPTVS
Method in brief: as §1

SPIC = target: T8, SPIC (Homo sapiens, UniProt Q8N5J4 1-248); conditions: protein: recombinant; tags: N-terminal GST; dsDNA, one strand shown
T8 sequence: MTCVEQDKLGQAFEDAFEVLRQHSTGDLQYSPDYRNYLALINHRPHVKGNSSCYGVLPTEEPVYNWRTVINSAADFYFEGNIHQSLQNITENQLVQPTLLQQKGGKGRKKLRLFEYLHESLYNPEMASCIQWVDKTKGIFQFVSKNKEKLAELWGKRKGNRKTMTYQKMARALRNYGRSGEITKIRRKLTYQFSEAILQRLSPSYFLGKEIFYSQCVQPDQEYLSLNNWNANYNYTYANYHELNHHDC
Method in brief: as §1

ELF4 = ELF4 (Homo sapiens, UniProt Q99607 1-663); conditions: protein: recombinant; tags: N-terminal GST; dsDNA, one strand shown
Sequence of ELF4 (Q99607 whole entry): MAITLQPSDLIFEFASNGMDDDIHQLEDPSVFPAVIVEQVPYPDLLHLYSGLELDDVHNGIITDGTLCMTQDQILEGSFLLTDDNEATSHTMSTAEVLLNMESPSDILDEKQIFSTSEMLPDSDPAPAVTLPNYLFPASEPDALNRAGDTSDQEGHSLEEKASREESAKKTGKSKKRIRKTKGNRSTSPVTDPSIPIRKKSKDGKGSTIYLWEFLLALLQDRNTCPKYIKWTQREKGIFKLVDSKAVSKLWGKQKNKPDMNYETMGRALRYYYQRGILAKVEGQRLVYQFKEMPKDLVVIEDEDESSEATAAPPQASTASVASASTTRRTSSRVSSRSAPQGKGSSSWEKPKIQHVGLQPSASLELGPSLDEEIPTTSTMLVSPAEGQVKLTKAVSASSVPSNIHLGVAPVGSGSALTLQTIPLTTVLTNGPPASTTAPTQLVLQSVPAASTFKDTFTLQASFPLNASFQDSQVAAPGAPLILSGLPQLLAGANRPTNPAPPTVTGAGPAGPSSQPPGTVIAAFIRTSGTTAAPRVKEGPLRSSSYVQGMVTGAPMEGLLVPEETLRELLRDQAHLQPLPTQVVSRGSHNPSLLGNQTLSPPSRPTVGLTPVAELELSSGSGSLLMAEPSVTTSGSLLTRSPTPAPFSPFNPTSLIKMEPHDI
Method in brief: as §1

ELK4 = target: T9, ELK4 (Homo sapiens, UniProt P28324-2 1-405); conditions: protein: recombinant; tags: N-terminal GST; dsDNA, one strand shown
T9 sequence: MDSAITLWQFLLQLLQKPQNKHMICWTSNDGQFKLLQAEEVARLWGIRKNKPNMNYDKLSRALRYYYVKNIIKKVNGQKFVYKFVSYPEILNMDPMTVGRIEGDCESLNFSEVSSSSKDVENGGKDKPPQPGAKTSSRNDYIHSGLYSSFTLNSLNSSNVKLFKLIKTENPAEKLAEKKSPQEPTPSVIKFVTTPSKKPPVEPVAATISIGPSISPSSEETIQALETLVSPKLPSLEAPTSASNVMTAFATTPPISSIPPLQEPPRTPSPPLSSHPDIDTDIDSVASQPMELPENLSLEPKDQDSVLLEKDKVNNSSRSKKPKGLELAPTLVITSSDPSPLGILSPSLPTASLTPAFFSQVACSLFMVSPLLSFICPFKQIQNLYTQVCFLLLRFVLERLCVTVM
Method in brief: as §1

ETV2 = target: T10, ETV2 (Homo sapiens, UniProt O00321 1-342); conditions: protein: recombinant; tags: N-terminal GST; dsDNA, one strand shown
T10 sequence: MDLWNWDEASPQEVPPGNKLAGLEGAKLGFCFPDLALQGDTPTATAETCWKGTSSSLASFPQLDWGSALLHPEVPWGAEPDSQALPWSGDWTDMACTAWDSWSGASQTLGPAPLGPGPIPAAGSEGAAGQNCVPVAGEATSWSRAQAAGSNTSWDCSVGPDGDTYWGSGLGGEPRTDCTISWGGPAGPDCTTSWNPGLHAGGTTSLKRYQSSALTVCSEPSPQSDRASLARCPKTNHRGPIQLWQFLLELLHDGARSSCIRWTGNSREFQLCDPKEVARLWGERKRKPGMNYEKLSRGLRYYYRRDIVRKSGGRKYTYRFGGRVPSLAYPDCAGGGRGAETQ
Method in brief: as §1

ELF3 = target: T11, ELF3 (Homo sapiens, UniProt P78545 1-371); conditions: protein: recombinant; tags: N-terminal GST; dsDNA, one strand shown
T11 sequence: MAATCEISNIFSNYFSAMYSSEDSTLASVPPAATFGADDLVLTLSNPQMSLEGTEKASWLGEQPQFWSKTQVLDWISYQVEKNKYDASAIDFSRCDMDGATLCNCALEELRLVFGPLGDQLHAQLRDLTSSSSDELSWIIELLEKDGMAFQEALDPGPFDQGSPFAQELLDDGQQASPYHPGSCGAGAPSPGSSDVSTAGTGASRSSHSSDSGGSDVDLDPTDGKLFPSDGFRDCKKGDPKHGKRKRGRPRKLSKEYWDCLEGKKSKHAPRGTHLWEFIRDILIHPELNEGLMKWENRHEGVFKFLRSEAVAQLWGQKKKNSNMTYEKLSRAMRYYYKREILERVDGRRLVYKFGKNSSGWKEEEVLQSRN
Method in brief: as §1

CRX = CRX (Homo sapiens, UniProt O43186 1-299); conditions: protein: recombinant; tags: N-terminal GST; dsDNA, one strand shown
Sequence of CRX (O43186 whole entry): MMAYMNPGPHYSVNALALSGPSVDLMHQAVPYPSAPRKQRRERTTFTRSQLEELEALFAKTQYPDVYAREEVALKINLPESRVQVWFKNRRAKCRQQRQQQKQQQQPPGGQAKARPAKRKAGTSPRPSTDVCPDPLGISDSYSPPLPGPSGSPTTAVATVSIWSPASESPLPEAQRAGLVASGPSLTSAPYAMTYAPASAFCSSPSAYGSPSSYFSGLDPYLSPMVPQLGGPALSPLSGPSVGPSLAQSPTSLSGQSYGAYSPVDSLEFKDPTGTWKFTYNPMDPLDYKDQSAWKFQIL
Method in brief: as §1

ETV1 = ETV1 (Homo sapiens, UniProt P50549 1-477); conditions: protein: recombinant; tags: N-terminal GST; dsDNA, one strand shown
Sequence of ETV1 (P50549 whole entry): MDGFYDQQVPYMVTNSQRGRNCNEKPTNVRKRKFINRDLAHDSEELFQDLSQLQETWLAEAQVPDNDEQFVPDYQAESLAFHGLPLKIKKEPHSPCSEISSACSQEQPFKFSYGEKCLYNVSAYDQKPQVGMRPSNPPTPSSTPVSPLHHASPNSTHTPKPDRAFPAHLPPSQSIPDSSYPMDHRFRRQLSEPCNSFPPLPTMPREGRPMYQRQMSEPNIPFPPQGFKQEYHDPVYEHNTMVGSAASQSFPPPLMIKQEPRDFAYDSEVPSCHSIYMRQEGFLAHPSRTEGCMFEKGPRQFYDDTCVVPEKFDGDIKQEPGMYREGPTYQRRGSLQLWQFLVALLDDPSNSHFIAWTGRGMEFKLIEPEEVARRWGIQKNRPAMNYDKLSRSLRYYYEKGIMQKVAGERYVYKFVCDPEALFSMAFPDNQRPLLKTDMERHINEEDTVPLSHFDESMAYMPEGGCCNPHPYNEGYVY
Method in brief: as §1

With TCTCGT the binding signal (FLI1) was 1.34 fold enrichment (6-mer frequency, TF over GST control), the binding signal (ELK1) was 1.11 fold enrichment (6-mer frequency, TF over GST control) and the binding signal (GABPA) was 1.15 fold enrichment (6-mer frequency, TF over GST control). The binding signal (ERG) was 1.11 fold enrichment (6-mer frequency, TF over GST control), the binding signal (ELF1) was 1.24 fold enrichment (6-mer frequency, TF over GST control) and the binding signal (EHF) was 1.22 fold enrichment (6-mer frequency, TF over GST control). The binding signal (SPI1) was 1.24 fold enrichment (6-mer frequency, TF over GST control), the binding signal (SPIB) was 1.3 fold enrichment (6-mer frequency, TF over GST control) and the binding signal (ELK3) was 1.19 fold enrichment (6-mer frequency, TF over GST control). The binding signal (FEV) was 1.21 fold enrichment (6-mer frequency, TF over GST control), the binding signal (ETV5) was 1.1 fold enrichment (6-mer frequency, TF over GST control) and the binding signal (HSF1) was 2.01 fold enrichment (6-mer frequency, TF over GST control). For the same sequence, the binding signal (SPIC) was 1.31 fold enrichment (6-mer frequency, TF over GST control), the binding signal (ELF4) was 1.24 fold enrichment (6-mer frequency, TF over GST control) and the binding signal (ELK4) was 1.3 fold enrichment (6-mer frequency, TF over GST control). The binding signal (ETV2) was 1.27 fold enrichment (6-mer frequency, TF over GST control), the binding signal (ELF3) was 1.65 fold enrichment (6-mer frequency, TF over GST control) and the binding signal (CRX) was 1.35 fold enrichment (6-mer frequency, TF over GST control). The binding signal (ETV1) was 1.27 fold enrichment (6-mer frequency, TF over GST control).
